Test results published in PubChem BioAssay (NCI).
The panel holds about 79,000 compounds, 15% with a hit somewhere; the sample as a whole holds those more often. The source made the active and inactive calls. Cut-off read from the data, not from the text of the source: active = growth inhibition above about 70%; inactive = the rest.

How the values were obtained:
[1] = NCI Yeast Anticancer Drug Screen. Data for the mec2-1 strain (AID 157); settings: S. cerevisiae mec2-1 strain, active compounds read high
How it was run: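 Using mec2-1 yeast: add compound, measure growth, express inhibition versus vehicle-treated cultures.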

[2] = NCI Yeast Anticancer Drug Screen. Data for the rad14 strain (AID 159);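 note: 0% = growth of vehicle-treated control cultures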; settings: S. cerevisiae rad14 strain growth inhibition, active compounds read high
How it was run: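 Growth inhibition vs vehicle controls; genetically altered yeast strain (DNA damage repair defect) treated with test compounds.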

[3] = NCI Yeast Anticancer Drug Screen. Data for the sgs1 mgt1 strain (AID 161);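 note: 0% = growth of cultures given vehicle only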; settings: S. cerevisiae sgs1 mgt1 strain, active compounds read high
How it was run: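 Compounds are added to genetically altered yeast, and growth is compared with cultures given vehicle alone to give percent inhibition.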

[4] = NCI Yeast Anticancer Drug Screen. Data for the CLN2oe strain (AID 163);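 note: 0% = growth of vehicle-only control cultures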; settings: S. cerevisiae CLN2oe strain, active compounds read high
How it was run: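 Whole-cell yeast growth assay. A strain engineered for altered cell-cycle control received compound, and inhibition relative to vehicle-treated cultures was recorded.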

[5] = NCI Yeast Anticancer Drug Screen. Data for the bub3 strain (AID 167); settings: S. cerevisiae bub3 mutant strain, active compounds read high
How it was run: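 Readout: yeast growth inhibition, expressed relative to vehicle-only wells. The test organism is a mutant strain from a panel with lesions in DNA repair or checkpoint genes.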

[6] = NCI Yeast Anticancer Drug Screen. Data for the wt2 strain (AID 169);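 note: 0% = growth of vehicle-treated yeast cultures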; settings: S. cerevisiae wt2 strain growth inhibition, active compounds read high
How it was run: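 Treated yeast vs. vehicle-treated yeast: growth inhibition determined.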

[7] = NCI Yeast Anticancer Drug Screen. Data for the mlh1 strain (AID 171);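 note: 0% = growth of vehicle-treated control cultures of the same strain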; settings: S. cerevisiae mlh1 strain growth inhibition, active compounds read high
How it was run: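 A yeast strain with a defined genetic lesion serves as the test organism. Cultures receive compound or vehicle, and growth is measured.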

[8] = NCI Yeast Anticancer Drug Screen. Data for the mlh1 rad18 strain (AID 175); settings: S. cerevisiae mlh1 rad18 strain growth inhibition, active compounds read high
How it was run: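 Steps: expose repair-defective yeast to compound; measure growth; express inhibition against vehicle-treated controls.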

[9] = NCI Yeast Anticancer Drug Screen. Data for the rad18 strain (AID 177); settings: S. cerevisiae rad18 mutant growth inhibition, active compounds read high
How it was run: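 Measured value is growth inhibition of a yeast strain bearing a DNA repair alteration, referenced to vehicle-treated cells.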

[10] = NCI Yeast Anticancer Drug Screen. Data for the rad52 strain (AID 147);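 note: 0% = growth of vehicle-treated control cultures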; settings: S. cerevisiae rad52 mutant growth inhibition, active compounds read high
How it was run: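 Here a repair-compromised yeast strain receives each compound; its growth is then quantified and normalised to vehicle-only controls.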

[11] = NCI Yeast Anticancer Drug Screen. Data for the wt1 strain (AID 149);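 note: 0% = growth of vehicle-treated wt1 cultures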; settings: S. cerevisiae wt1 strain (SPY 50644) growth inhibition, active compounds read high
How it was run: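 Growth inhibition read against vehicle controls after compound exposure of the wt1 yeast strain.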

[12] = NCI Yeast Anticancer Drug Screen. Data for the rad50EPP+ strain (AID 151);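 note: 0% = growth of vehicle-treated control cultures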; settings: S. cerevisiae rad50 mutant strain, active compounds read high
How it was run: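 Read-out is yeast growth inhibition relative to vehicle; cells used were the rad50EPP+ strain.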

[13] = NCI Yeast Anticancer Drug Screen. Data for the mgt1 strain (AID 153); settings: S. cerevisiae mgt1 mutant growth inhibition, active compounds read high
How it was run: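 Measured: inhibition of mgt1 yeast growth by compound, normalized to vehicle-treated cultures.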

[14] = NCI Yeast Anticancer Drug Screen. Data for the rad50 strain (AID 155);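 note: 0% = growth of vehicle-only cultures of the same strain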; settings: S. cerevisiae rad50 strain growth inhibition, active compounds read high
How it was run: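 Readout: growth inhibition relative to vehicle-treated cultures. Compound exposure was carried out in a genetically defined yeast strain deficient in DNA damage repair.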

[15] = NCI Yeast Anticancer Drug Screen. Data for the cln2 rad14 strain (AID 165);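 note: 0% = growth equal to vehicle treated cultures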; settings: S. cerevisiae cln2 rad14 strain, active compounds read high
How it was run: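 Yeast strain cln2 rad14, bearing defects in cell cycle control and DNA repair, serves as the test system; values reflect growth inhibition compared with vehicle.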

[16] = NCI Yeast Anticancer Drug Screen. Data for the sgs1 strain (AID 173);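 note: 0% = growth of vehicle-only control cultures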; settings: S. cerevisiae sgs1 mutant, active compounds read high
How it was run: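 A genetically defined yeast mutant is incubated with the test compound, and its growth is compared to that of the same strain given vehicle.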

[17] = at 5.0 µM (retest, dose inferred, filed as 0.5)
[18] = at 50.0 µM (retest, dose inferred, filed as 5.0)

Measured: growth inhibition

Cc1ccc(NC(Nc2ccc(C)cc2C)=C(C(Cl)=C(Cl)Cl)[N+](=O)[O-])c(C)c1
active: [1]; [17] 74% | [1]; at 33.0 µM 99% | [1]; [18] 98% | [1]; at 50.0 µM 98.8% | [1]; at 100.0 µM 94% | [2]; at 33.0 µM 99% | [2]; at 100.0 µM 94% | [3]; [17] 94% | [3]; [18] 99% | [3]; at 50.0 µM 98.9% | [4]; at 33.0 µM 99% | [4]; at 100.0 µM 94% | [5]; at 33.0 µM 99% | [5]; [18] 98% | [5]; at 50.0 µM 98.3% | [5]; at 100.0 µM 91% | [6]; at 33.0 µM 99% | [6]; at 100.0 µM 94% | [7]; at 33.0 µM 99% | [7]; at 100.0 µM 94% | [8]; [17] 96% | [8]; [18] 98% | [8]; at 50.0 µM 98.3% | [9]; at 11.0 µM 72% | [9]; at 33.0 µM 99% | [9]; at 100.0 µM 92%
inactive: [1]; at 11.0 µM 49% | [2]; at 1.2 µM 2% | [2]; at 3.7 µM 2% | [2]; at 11.0 µM 25% | [4]; at 1.2 µM -3% | [4]; at 3.7 µM -1% | [4]; at 11.0 µM 48% | [5]; at 1.2 µM -2% | [5]; at 3.7 µM -4% | [5]; [17] 67% | [5]; at 11.0 µM 30% | [6]; at 1.2 µM 2% | [6]; at 3.7 µM 4% | [6]; at 11.0 µM 47% | [7]; at 1.2 µM 1% | [7]; at 3.7 µM 5% | [7]; at 11.0 µM 35% | [9]; at 1.2 µM 2% | [9]; at 3.7 µM 7%

CC(=O)NC(c1nc2cc(C)c(C)cc2[nH]1)c1nc2cc(C)c(C)cc2[nH]1
active: [13]; at 100.0 µM 80% | [14]; [18] 94% | [1]; [18] 94% | [1]; at 100.0 µM 78% | [3]; [18] 78% | [15]; [18] 92% | [5]; [18] 82% | [5]; at 100.0 µM 82% | [16]; at 100.0 µM 73% | [8]; [18] 95%
inactive: [10]; at 1.2 µM 0% | [10]; at 3.7 µM -2% | [10]; at 11.0 µM 5% | [10]; at 33.0 µM 28% | [10]; at 100.0 µM 62% | [11]; at 1.2 µM -20% | [11]; at 3.7 µM -28% | [11]; at 11.0 µM -14% | [11]; at 33.0 µM 16% | [11]; at 100.0 µM 62% | [12]; at 1.2 µM -1% | [12]; at 3.7 µM 7% | [12]; at 11.0 µM 1% | [12]; at 33.0 µM 19% | [12]; at 100.0 µM 47% | [13]; at 1.2 µM 11% | [13]; at 3.7 µM 19% | [13]; at 11.0 µM 31% | [13]; at 33.0 µM 59% | [14]; at 1.2 µM 13% | [14]; at 3.7 µM 4% | [14]; [17] 29% | [14]; at 11.0 µM 15% | [14]; at 33.0 µM 39% | [14]; at 50.0 µM 61.3% | [14]; at 100.0 µM 67% | [1]; at 1.2 µM 11% | [1]; at 3.7 µM 15% | [1]; [17] 36% | [1]; at 11.0 µM 22% | [1]; at 33.0 µM 42% | [1]; at 50.0 µM 37.2% | [2]; at 1.2 µM -22% | [2]; at 3.7 µM -21% | [2]; at 11.0 µM -9% | [2]; at 33.0 µM 21% | [2]; at 100.0 µM 66% | [3]; [17] -16% | [3]; at 50.0 µM 57.5% | [15]; [17] 51% | [15]; at 50.0 µM 42.8% | [5]; at 1.2 µM -2% | [5]; at 3.7 µM 15% | [5]; [17] 16% | [5]; at 11.0 µM 22% | [5]; at 33.0 µM 56% | [5]; at 50.0 µM 63.1% | [6]; at 1.2 µM -27% | [6]; at 3.7 µM -25% | [6]; at 11.0 µM -20% | [6]; at 33.0 µM 20% | [6]; at 100.0 µM 60% | [7]; at 1.2 µM -45% | [7]; at 3.7 µM -33% | [7]; at 11.0 µM -17% | [7]; at 33.0 µM 19% | [7]; at 100.0 µM 64% | [16]; at 1.2 µM -4% | [16]; at 3.7 µM -2% | [16]; at 11.0 µM -1% | [16]; at 33.0 µM 36% | [8]; [17] 35% | [8]; at 50.0 µM 37.6% | [9]; at 1.2 µM -4% | [9]; at 3.7 µM 1% | [9]; at 11.0 µM 6% | [9]; at 33.0 µM 22% | [9]; at 100.0 µM 55%

COc1c2c(c3c(c1CCC(=O)O)OC(C)(C)C=C3)OC(C)(C)C=C2
active: [10]; at 100.0 µM 98% | [11]; at 100.0 µM 97% | [13]; at 100.0 µM 99% | [14]; at 100.0 µM 98% | [1]; at 100.0 µM 98% | [2]; at 100.0 µM 98% | [15]; [18] 82% | [15]; at 50.0 µM 91.2% | [5]; at 50.0 µM 71.9% | [5]; at 100.0 µM 97% | [6]; at 100.0 µM 98% | [7]; at 100.0 µM 99% | [16]; at 100.0 µM 98% | [8]; at 50.0 µM 76.4% | [9]; at 100.0 µM 97%
inactive: [10]; at 1.2 µM -3% | [10]; at 3.7 µM 1% | [10]; at 11.0 µM 10% | [10]; at 33.0 µM 62% | [11]; at 1.2 µM 0% | [11]; at 3.7 µM 2% | [11]; at 11.0 µM 13% | [11]; at 33.0 µM 49% | [12]; at 1.2 µM -3% | [12]; at 3.7 µM 1% | [12]; at 11.0 µM 5% | [12]; at 33.0 µM 15% | [12]; at 100.0 µM 35% | [13]; at 1.2 µM -1% | [13]; at 3.7 µM 0% | [13]; at 11.0 µM 15% | [13]; at 33.0 µM 61% | [14]; at 1.2 µM -1% | [14]; at 3.7 µM -3% | [14]; [17] 15% | [14]; at 11.0 µM 19% | [14]; at 33.0 µM 54% | [14]; [18] 45% | [14]; at 50.0 µM 58.2% | [1]; at 1.2 µM -2% | [1]; at 3.7 µM 2% | [1]; [17] -1% | [1]; at 11.0 µM 20% | [1]; at 33.0 µM 59% | [1]; [18] 49% | [1]; at 50.0 µM 65.8% | [2]; at 1.2 µM 0% | [2]; at 3.7 µM 2% | [2]; at 11.0 µM 11% | [2]; at 33.0 µM 53% | [3]; [17] -3% | [3]; [18] 32% | [3]; at 50.0 µM 69.8% | [15]; [17] 43% | [5]; at 1.2 µM -7% | [5]; at 3.7 µM -1% | [5]; [17] -13% | [5]; at 11.0 µM 6% | [5]; at 33.0 µM 58% | [5]; [18] 20% | [6]; at 1.2 µM -1% | [6]; at 3.7 µM 2% | [6]; at 11.0 µM 17% | [6]; at 33.0 µM 56% | [7]; at 1.2 µM 2% | [7]; at 3.7 µM 3% | [7]; at 11.0 µM 20% | [7]; at 33.0 µM 39% | [16]; at 1.2 µM 0% | [16]; at 3.7 µM 4% | [16]; at 11.0 µM 20% | [16]; at 33.0 µM 59% | [8]; [17] 3% | [8]; [18] 43% | [9]; at 1.2 µM 3% | [9]; at 3.7 µM 8% | [9]; at 11.0 µM 22% | [9]; at 33.0 µM 51%
